Measured values: paper PMC7862700, “An all-to-all approach to the identification of sequence-specific readers for epigenetic DNA modifications on cytosine”

Experiments:
Test in all cases: DAPPL (digital affinity profiling via proximity ligation, sequencing); 10 mM Tris-HCl pH 7.5, 50 mM NaCl, 1 mM DTT, 4% glycerol, room temperature, 30 min; GST-TFs on glutathione beads, 16-mer random dsDNA library, 0.1% formaldehyde crosslink after washing; high values mean tight binding
Conditions in all cases: protein: recombinant; tags: N-terminal GST; dsDNA, one strand shown
GABPA = molecular target: T1, GABPA (Homo sapiens, UniProt Q06546 1-454)
T1 sequence: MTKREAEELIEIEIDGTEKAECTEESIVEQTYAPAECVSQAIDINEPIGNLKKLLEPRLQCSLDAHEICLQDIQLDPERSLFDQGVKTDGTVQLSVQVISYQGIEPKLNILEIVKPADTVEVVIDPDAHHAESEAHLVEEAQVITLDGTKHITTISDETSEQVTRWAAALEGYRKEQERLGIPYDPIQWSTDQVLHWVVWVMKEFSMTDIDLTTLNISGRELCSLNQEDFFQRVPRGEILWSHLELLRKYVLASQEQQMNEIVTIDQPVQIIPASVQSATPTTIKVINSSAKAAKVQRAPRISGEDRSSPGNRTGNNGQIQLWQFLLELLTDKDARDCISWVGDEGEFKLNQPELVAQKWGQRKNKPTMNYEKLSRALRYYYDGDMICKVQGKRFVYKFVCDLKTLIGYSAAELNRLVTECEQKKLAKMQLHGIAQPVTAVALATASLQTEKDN
How it was run: (§1)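 Pools were built from human transcription factors expressed in yeast as GST fusions, captured on glutathione beads and DNA-barcoded, along with a tag-only sample. Incubation with 200 nmole of a 16-mer random double-stranded DNA library lasted 30 min at room temperature in Tris/NaCl/DTT/glycerol buffer, and was followed by washing, 0.1% formaldehyde crosslinking, proximity ligation, PCR amplification and Illumina NextSeq500 sequencing. Binding signal is the quotient of each hexamer's read frequency for a factor and its frequency for the tag-only sample.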

ELF1 = ELF1 (Homo sapiens, UniProt P32519 1-619)
How it was run: as §1

SPIB = SPIB (Homo sapiens, UniProt Q01892 1-262)
How it was run: as §1

FEV = molecular target: T2, FEV (Homo sapiens, UniProt Q99581 1-238)
T2 sequence: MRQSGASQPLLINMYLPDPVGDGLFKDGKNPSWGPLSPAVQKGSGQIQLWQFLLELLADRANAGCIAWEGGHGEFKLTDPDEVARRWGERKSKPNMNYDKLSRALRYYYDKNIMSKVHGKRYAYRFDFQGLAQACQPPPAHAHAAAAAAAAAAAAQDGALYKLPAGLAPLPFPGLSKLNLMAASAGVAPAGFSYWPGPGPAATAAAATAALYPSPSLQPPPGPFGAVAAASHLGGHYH
How it was run: as §1

ETV5 = ETV5 (Homo sapiens, UniProt P41161 1-510)
How it was run: as §1

ELF4 = ELF4 (Homo sapiens, UniProt Q99607 1-663)
How it was run: as §1

ELK4 = molecular target: T3, ELK4 (Homo sapiens, UniProt P28324-2 1-405)
T3 sequence: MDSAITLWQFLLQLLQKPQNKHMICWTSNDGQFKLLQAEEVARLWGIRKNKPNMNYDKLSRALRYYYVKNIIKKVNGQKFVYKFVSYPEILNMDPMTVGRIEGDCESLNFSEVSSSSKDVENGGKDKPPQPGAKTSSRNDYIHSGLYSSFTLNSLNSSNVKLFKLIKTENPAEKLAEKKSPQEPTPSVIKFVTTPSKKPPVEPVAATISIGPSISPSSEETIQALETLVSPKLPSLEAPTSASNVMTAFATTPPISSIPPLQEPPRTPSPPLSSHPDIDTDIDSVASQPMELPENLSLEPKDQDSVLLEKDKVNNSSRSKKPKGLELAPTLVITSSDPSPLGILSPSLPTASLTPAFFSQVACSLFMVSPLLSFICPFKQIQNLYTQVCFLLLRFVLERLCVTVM
How it was run: as §1

ELF3 = molecular target: T4, ELF3 (Homo sapiens, UniProt P78545 1-371)
T4 sequence: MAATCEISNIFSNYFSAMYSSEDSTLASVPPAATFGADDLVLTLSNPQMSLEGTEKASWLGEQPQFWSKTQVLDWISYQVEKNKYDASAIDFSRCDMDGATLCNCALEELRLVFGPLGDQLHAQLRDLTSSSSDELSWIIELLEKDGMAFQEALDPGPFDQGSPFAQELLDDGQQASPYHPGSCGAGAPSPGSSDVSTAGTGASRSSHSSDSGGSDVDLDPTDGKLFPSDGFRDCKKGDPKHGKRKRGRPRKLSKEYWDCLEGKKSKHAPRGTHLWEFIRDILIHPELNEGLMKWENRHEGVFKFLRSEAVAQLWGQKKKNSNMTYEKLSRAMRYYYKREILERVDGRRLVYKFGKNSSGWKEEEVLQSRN
How it was run: as §1

ETV1 = ETV1 (Homo sapiens, UniProt P50549 1-477)
How it was run: as §1

ETV3L = molecular target: T5, ETV3L (Homo sapiens, UniProt Q6ZN32 1-361)
T5 sequence: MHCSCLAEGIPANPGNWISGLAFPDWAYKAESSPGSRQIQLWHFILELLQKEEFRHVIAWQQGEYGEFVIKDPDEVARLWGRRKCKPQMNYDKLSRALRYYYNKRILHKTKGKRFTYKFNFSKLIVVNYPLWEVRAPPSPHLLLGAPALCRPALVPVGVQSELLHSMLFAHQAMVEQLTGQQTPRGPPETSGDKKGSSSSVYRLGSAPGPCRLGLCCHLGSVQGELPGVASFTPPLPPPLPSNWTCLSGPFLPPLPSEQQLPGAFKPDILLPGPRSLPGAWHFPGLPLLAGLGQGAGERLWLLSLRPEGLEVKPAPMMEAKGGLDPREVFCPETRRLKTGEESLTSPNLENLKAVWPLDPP
How it was run: as §1

ETS2 = molecular target: T6, ETS2 (Homo sapiens, UniProt P15036 1-469)
T6 sequence: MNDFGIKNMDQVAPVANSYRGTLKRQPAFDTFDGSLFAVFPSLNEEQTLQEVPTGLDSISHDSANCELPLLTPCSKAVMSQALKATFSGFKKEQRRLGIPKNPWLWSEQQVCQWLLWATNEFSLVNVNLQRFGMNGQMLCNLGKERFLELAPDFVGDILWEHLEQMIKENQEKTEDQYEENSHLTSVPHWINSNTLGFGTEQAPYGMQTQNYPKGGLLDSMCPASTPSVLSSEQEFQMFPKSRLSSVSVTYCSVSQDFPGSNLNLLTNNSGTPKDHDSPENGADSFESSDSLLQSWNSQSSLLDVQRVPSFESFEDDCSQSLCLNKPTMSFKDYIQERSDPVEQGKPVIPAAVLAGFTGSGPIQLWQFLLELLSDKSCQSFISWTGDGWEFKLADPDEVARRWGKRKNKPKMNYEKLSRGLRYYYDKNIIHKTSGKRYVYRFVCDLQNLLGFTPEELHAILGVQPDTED
How it was run: as §1

ETV7 = molecular target: T7, ETV7 (Homo sapiens, UniProt Q9Y603 1-341)
T7 sequence: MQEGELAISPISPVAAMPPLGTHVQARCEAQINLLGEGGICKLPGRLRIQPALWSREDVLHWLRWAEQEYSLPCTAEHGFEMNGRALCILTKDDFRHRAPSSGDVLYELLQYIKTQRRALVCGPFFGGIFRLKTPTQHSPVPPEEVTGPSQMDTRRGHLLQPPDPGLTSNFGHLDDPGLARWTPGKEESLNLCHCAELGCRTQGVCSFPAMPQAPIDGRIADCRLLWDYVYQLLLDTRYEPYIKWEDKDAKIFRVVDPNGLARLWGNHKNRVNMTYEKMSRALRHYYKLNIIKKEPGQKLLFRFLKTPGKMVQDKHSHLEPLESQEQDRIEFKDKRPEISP
How it was run: as §1

ETV3 = molecular target: T8, ETV3 (Homo sapiens, UniProt P41162-2 1-143)
T8 sequence: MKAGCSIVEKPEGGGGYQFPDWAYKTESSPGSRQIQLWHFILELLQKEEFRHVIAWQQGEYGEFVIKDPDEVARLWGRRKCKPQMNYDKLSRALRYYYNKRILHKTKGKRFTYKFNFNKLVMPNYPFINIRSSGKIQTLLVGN
How it was run: as §1

ETV6 = ETV6 (Homo sapiens, UniProt P41212 1-452)
How it was run: as §1

ELF4, sequence (Q99607 whole entry): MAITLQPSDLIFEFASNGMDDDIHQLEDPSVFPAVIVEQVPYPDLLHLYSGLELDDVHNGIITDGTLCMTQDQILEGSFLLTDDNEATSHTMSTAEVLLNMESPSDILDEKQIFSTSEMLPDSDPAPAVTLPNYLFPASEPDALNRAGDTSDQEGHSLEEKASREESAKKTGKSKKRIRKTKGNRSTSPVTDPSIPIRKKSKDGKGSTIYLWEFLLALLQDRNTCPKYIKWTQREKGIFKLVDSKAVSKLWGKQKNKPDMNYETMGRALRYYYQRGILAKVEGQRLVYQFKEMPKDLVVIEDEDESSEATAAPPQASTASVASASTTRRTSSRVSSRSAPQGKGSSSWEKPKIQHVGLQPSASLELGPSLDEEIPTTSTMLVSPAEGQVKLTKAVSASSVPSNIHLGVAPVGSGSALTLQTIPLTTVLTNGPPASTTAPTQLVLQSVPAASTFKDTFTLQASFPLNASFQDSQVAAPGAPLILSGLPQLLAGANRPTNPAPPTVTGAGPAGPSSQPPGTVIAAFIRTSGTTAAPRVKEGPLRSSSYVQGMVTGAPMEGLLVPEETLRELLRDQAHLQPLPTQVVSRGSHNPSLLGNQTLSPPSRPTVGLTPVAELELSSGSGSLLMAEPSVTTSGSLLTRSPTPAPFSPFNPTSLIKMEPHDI
ELF1, sequence (P32519 whole entry): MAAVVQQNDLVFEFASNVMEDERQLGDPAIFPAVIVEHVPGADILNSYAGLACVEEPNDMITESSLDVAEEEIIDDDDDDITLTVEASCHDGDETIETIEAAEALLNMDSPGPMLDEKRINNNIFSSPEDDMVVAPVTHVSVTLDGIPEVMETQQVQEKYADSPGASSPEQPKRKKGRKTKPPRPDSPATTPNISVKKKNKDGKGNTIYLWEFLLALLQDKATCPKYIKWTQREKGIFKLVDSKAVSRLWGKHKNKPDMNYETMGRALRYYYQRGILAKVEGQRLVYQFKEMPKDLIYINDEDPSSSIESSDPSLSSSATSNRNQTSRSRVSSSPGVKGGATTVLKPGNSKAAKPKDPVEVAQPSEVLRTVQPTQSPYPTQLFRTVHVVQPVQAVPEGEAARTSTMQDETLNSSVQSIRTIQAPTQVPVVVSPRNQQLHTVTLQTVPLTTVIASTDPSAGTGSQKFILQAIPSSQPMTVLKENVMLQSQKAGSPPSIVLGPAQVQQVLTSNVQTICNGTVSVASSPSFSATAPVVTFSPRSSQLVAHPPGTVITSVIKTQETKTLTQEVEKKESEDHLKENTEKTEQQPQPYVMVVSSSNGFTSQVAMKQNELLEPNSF
ETV5, sequence (P41161 whole entry): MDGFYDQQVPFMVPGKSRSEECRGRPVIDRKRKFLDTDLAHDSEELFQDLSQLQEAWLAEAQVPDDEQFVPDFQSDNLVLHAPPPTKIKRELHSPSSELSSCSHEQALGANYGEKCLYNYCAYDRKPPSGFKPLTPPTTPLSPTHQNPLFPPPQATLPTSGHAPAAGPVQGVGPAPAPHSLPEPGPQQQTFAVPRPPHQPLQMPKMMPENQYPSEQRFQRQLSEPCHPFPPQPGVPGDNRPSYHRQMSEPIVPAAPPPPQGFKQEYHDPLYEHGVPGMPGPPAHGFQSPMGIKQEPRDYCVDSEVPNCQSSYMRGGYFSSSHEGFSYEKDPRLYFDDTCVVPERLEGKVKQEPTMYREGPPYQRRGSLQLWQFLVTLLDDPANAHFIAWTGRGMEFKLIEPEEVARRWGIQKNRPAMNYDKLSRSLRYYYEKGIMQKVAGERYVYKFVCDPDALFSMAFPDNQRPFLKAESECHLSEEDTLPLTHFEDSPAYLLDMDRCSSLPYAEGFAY
ETV1, sequence (P50549 whole entry): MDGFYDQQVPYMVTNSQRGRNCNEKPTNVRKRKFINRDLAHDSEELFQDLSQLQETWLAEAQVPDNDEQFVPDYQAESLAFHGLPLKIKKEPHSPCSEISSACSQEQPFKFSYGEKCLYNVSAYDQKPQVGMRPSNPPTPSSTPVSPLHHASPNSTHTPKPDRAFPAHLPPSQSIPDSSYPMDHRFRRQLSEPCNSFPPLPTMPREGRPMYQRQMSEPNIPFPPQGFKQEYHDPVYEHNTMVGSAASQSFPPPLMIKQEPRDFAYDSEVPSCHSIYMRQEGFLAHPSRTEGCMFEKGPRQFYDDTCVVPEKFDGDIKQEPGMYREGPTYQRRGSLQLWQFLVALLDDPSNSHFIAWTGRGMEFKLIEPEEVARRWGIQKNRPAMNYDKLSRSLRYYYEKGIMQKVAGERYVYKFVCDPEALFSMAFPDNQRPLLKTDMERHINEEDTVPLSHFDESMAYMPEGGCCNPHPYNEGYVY
ETV6, sequence (P41212 whole entry): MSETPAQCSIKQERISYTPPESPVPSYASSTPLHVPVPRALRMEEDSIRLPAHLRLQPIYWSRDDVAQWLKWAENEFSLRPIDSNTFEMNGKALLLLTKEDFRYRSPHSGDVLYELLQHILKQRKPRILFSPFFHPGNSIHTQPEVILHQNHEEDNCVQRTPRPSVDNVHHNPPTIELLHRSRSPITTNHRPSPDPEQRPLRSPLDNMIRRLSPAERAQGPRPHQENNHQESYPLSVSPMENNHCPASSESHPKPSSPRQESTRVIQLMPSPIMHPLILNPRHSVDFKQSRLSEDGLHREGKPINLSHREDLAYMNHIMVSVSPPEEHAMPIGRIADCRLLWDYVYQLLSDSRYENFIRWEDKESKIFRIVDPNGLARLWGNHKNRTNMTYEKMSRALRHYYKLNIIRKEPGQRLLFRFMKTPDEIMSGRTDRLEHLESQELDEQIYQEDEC
SPIB, sequence (Q01892 whole entry): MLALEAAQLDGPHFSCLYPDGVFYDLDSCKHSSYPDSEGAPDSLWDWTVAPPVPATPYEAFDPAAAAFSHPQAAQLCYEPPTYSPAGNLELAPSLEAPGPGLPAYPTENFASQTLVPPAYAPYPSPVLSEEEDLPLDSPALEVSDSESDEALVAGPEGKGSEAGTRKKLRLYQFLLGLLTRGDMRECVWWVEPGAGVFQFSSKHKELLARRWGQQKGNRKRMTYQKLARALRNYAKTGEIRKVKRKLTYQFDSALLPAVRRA

With CGCGTT the binding signal (GABPA) was 1.01 fold enrichment (6-mer frequency, TF over GST control), the binding signal (ELF1) was 1.12 fold enrichment (6-mer frequency, TF over GST control) and the binding signal (SPIB) was 1.05 fold enrichment (6-mer frequency, TF over GST control). The binding signal (FEV) was 1.09 fold enrichment (6-mer frequency, TF over GST control), the binding signal (ETV5) was 1.02 fold enrichment (6-mer frequency, TF over GST control) and the binding signal (ELF4) was 1.1 fold enrichment (6-mer frequency, TF over GST control). The binding signal (ELK4) was 1.09 fold enrichment (6-mer frequency, TF over GST control), the binding signal (ELF3) was 1.05 fold enrichment (6-mer frequency, TF over GST control) and the binding signal (ETV1) was 1.06 fold enrichment (6-mer frequency, TF over GST control). The binding signal (ETV3L) was 1.15 fold enrichment (6-mer frequency, TF over GST control), the binding signal (ETS2) was 1.13 fold enrichment (6-mer frequency, TF over GST control) and the binding signal (ETV7) was 1.02 fold enrichment (6-mer frequency, TF over GST control). For the same sequence, the binding signal (ETV3) was 1.03 fold enrichment (6-mer frequency, TF over GST control) and the binding signal (ETV6) was 1.06 fold enrichment (6-mer frequency, TF over GST control).
